Measured values: PubChem BioAssay AID1347426 (Functional Genomics Laboratory (NCATS/FGL), 2020)
Hit rate of the full screen: of about 31,000 sequences, about 1,400 (4.5%) were called active. This is one part of a sample in which actives are shown more often than they occur.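 Rule for the calls: active = median seed-adjusted z-score above 1 or below -1; inactive = the rest.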

Experiment: Novel Modifiers of Survival Motor Neuron (SMN) Protein: Gene Identification via Genome-wide siRNA Screen;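 note: luminescence tracks full-length SMN protein made from the SMN2 reporter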
Settings: HEK293T SMN2-luciferase reporter, siRNA knockdown, 72 h; actives lie on both sides
From the text: Spinal muscular atrophy (SMA) is the most common neuromuscular autosomal recessive disorder and one of the leading genetic causes of infant death. SMA results from mutations inducing loss of function or deletion in the survival of motor neuron-1 gene (SMN1), leading to deficiency of the survival motor neuron (SMN) protein. Although a second nearly identical gene, SMN2, is retained in humans, its expression primarily produces an aberrantly spliced isoform that is largely unstable and quickly degraded. We performed a genome-wide RNAi screen using a cell-based reporter assay to identify genes and pathways that modulate SMN protein stability. The screen identified over 200 genes that led to the greatest increase or decrease in luciferase expression.
Using HEK293T cells stably expressing a luciferase reporter that combines the promoter and splicing based cassettes in tandem with the major portion of the native SMN2 cDNA with luciferase, we performed a genome-wide RNAi screen to identify modulators of SMN protein levels. Luciferase is expressed when full-length SMN protein is generated with luminescence signal proportional to SMN protein levels. Our luciferase-based reporter assay was used to screen Ambion Silencer Select Human Druggable Genome siRNA library (10418 genes, 3 unique siRNAs per gene) using lipid-based reverse transfection.
Briefly, 1 pmol of each siRNA was spotted to a well of a 384-well plate (Corning, Corning, NY) and 20 microL of serum-free DMEM containing […] of Lipofectamine RNAiMax (Life Technologies, Carlsbad, CA) was then added to each well. Transfected cells were maintained at 37 degrees C in 5% CO2 for 72 hours, 20 microL of ONE-Glo Reagent (Promega) was added to wells for luciferase quantification. Raw luminescence reads were normalized to Ambion(R) Silencer(R) Negative Control #2 siRNA, then log10 transformed. A robust statistical measure of median absolute deviation (MAD) to standardize siRNA activities from each screen. Common Seed Analysis was used to help prioritize clean hits as opposed to those appearing to arise from seed based off-target effects. Candidate modulators were defined as the genes having a MAD score greater than 1.0 or less than -1.0.
For CGGUCACAAUUUGCGCUGATT against ST8SIA3, the median seed-adjusted z-score was -0.848 (inactive). With GAAACACGUCAGUCCUAAUTT against LHX8 the median seed-adjusted z-score was 0 (inactive). For AGAGCAACAUCAACAUUAUTT against TKTL1, the median seed-adjusted z-score was -0.495 (inactive). For GGUCCAUCCAAAUUGUGGATT against CYP21A2, the median seed-adjusted z-score was -0.26 (inactive). In the case of GGACGUGACCAUCAUGUACTT against IRF7, the median seed-adjusted z-score is reported as -0.304 (inactive). For CCACCUAGCUUGUAACGAATT against EP400, the median seed-adjusted z-score was 1.83 (active). For CCUUGUCUGUGCUCAAGUATT against USP35, the median seed-adjusted z-score was -0.219 (inactive). With CAAUCUACCUAAUCAAGCUTT against ROD1 the median seed-adjusted z-score was 0.42 (inactive). For CAAAUCGCCUAAUAAACUUTT against KRT33B, the median seed-adjusted z-score was 0.04 (inactive). With CCAUGGAUGAGACUCCGUATT against PPP1R10 the median seed-adjusted z-score was 1.41 (active). With GGGUCAUGUUUGGUUAGAATT against IMMP1L the median seed-adjusted z-score was -0.444 (inactive). With GGUGAAUACUUCCGGUACATT against SULT2B1 the median seed-adjusted z-score was 0 (inactive). With GGACUGCACUACUCCAUGATT against ADAMTS2 the median seed-adjusted z-score was -0.338 (inactive). With GGGACCAUCCUGUUCUUCATT against KCNK12 the median seed-adjusted z-score was 1.04 (active). For GGCUGACAGUAGCUAAGCUTT against RAPGEF4, the median seed-adjusted z-score was -0.197 (inactive). With CUAUGUGAUUGAUCAAGGATT against PRKAR1A the median seed-adjusted z-score was 0.428 (inactive). For CGGUAAUAGCAAUUCAGCATT against HEATR6, the median seed-adjusted z-score was 0 (inactive). In the case of CACCUACUGUGAUGACAGATT against EPAS1, the median seed-adjusted z-score is reported as -0.166 (inactive). With GCAACGAUCACCUAAAUUATT against NOP2 the median seed-adjusted z-score was 1.15 (active). In the case of CCUAAAGCCUGAAGAAGAATT against TXNDC2, the median seed-adjusted z-score is reported as -1.29 (active). For CAAUCCUGACUCAAACUAATT against RAG2, the median seed-adjusted z-score was 0.138 (inactive). With CUGUCCGUAUGAUUACAAATT against ZFAND5 the median seed-adjusted z-score was 0.0289 (inactive). In the case of CACUAGCAGUUGCAAGUAATT against RAB3GAP2, the median seed-adjusted z-score is reported as 0.0583 (inactive). For CACCUGAAGUAAAUCGGAUTT against SF3B14, the median seed-adjusted z-score was -1.26 (active). With CAAACGAUCUGAAGGUGAATT against AKTIP the median seed-adjusted z-score was -0.194 (inactive). In the case of CAAGUGGGCUGAGUACCAUTT against PHPT1, the median seed-adjusted z-score is reported as 1.27 (active). For GGCGGAGUAUGGAAAGUUATT against UBE2H, the median seed-adjusted z-score was 0 (inactive). In the case of GGGAACUUCUUGGAACUUUTT against KLK12, the median seed-adjusted z-score is reported as 0.243 (inactive). In the case of GGAGCGCAAGAUCACCUUATT against SSTR1, the median seed-adjusted z-score is reported as 0.285 (inactive). For UCAAUACUGUGGGUUCUUATT against FBLN2, the median seed-adjusted z-score was 0.176 (inactive). In the case of GCACUCAUGUCAUACUGAATT against LIPA, the median seed-adjusted z-score is reported as 0.535 (inactive). In the case of GGAAGUAUCAGAUCUUGAATT against CYFIP2, the median seed-adjusted z-score is reported as -0.322 (inactive). With CAGUGGAAAUAAUUACGUUTT against MDH1B the median seed-adjusted z-score was -1.13 (active). With CCACGGCACAUGGAACUAATT against SLC7A14 the median seed-adjusted z-score was 0.132 (inactive). With GCUGACUACUUGAAGUUCATT against DYRK1A the median seed-adjusted z-score was -1.3 (active). For GGCUUGACCUUUUUCGUCUTT against DYNC2H1, the median seed-adjusted z-score was -0.613 (inactive). In the case of GCCCUAAACCUGCCGGAAATT against EVX1, the median seed-adjusted z-score is reported as 1 (active). For CUAAUUUACUAUUACGCUUTT against F2R, the median seed-adjusted z-score was -0.392 (inactive). In the case of GGCUAAGAAUGACCAUUAUTT against NPR2, the median seed-adjusted z-score is reported as 0.0712 (inactive). With GGAGUCAAGUGAAGCAGAATT against L3MBTL2 the median seed-adjusted z-score was -0.312 (inactive). For GGAGCAGUCACUUACAGAATT against PINK1, the median seed-adjusted z-score was 0.192 (inactive). For GGCAUGAAGUGAAGGAUGATT against ZNF134, the median seed-adjusted z-score was -0.0978 (inactive). In the case of AAAUCUUCGUGAACUUGGATT against MMD, the median seed-adjusted z-score is reported as 0.193 (inactive). In the case of GAAUAUCGGUUGGAUUAUATT against ITGAV, the median seed-adjusted z-score is reported as 1.17 (active). In the case of GCAAGGCUAUUAUAGAUCATT against CTNNA3, the median seed-adjusted z-score is reported as 0.249 (inactive). For CUCUUCACGUCUGACCUGATT against HTR6, the median seed-adjusted z-score was -0.463 (inactive). In the case of GGUCCGGAAUGUGAACUUUTT against SERPINE2, the median seed-adjusted z-score is reported as 0.0144 (inactive). For GCAAGUAUUUUGACAAGGUTT against KIF7, the median seed-adjusted z-score was 0.0274 (inactive). With ACAUUGAACGUCCCACGUATT against TUBA3E the median seed-adjusted z-score was -0.35 (inactive). With GGAUUAACAUAUGAUGACATT against ADAM18 the median seed-adjusted z-score was -0.913 (inactive). For GGACCAUAAUCAAUGUAGATT against ZNF585A, the median seed-adjusted z-score was -0.168 (inactive). For CGCCUUUCAUUUUUGCUGATT against TGM1, the median seed-adjusted z-score was -0.286 (inactive). In the case of CAGCUAUACAGGAAUUAUUTT against SLC25A16, the median seed-adjusted z-score is reported as 0.0479 (inactive). For GCCUUUCAGCAUGCGGUUATT against GDPD1, the median seed-adjusted z-score was 0.527 (inactive). In the case of CGUCAAAUUUUUGCACAAATT against GPR176, the median seed-adjusted z-score is reported as 0.0782 (inactive). For CGACUUGCUAAGCUACAUATT against MAOA, the median seed-adjusted z-score was 0.665 (inactive). For GUGCCACCGGAGCUAGUAATT against KCNK4, the median seed-adjusted z-score was -0.446 (inactive). With CCAGAGUCCUGUUCGAUUUTT against USP30 the median seed-adjusted z-score was -0.646 (inactive). With AGAUGUGACUGGCUGGUCATT against LCN12 the median seed-adjusted z-score was 0.124 (inactive). With GGAAGAAAGUAUAAUAGAATT against MAFG the median seed-adjusted z-score was 0 (inactive). With GCAGCAUCAAUGUCUGGAATT against SLC6A8 the median seed-adjusted z-score was -0.0673 (inactive). For CCUUUAGCACGGAUAGUUUTT against ACAT2, the median seed-adjusted z-score was 1.25 (active). With CAACUGCUACCUUAGCAUATT against RNF133 the median seed-adjusted z-score was 0 (inactive). With GAAUGAUGUUGACAUGAGUTT against SSR1 the median seed-adjusted z-score was -0.434 (inactive). In the case of GAGCAUUAUGUUACACCAATT against TTC6, the median seed-adjusted z-score is reported as 0.234 (inactive). For ACAACCCUCUUAAAACUAATT against IGF2, the median seed-adjusted z-score was -0.0306 (inactive). With CAUUAUCUCGUUUCCGGAATT against IFNGR2 the median seed-adjusted z-score was 0.148 (inactive). With CGAUGGACAGUGUCUCUUATT against ALG6 the median seed-adjusted z-score was 0.106 (inactive). With CCAAUGCUGUGACUUUCGATT against KIFC3 the median seed-adjusted z-score was 0.54 (inactive).
